Measured values from PubChem BioAssay (NCATS).
Records with an inconclusive call do not appear. Calls of active or inactive are those of the source. Unless noted, calls come from the whole dose curve; as a rule, active = well fitted curve in either direction with a large enough effect (not every such curve was filed as active); inconclusive = small, poorly fitted or top-dose-only effect, or another doubt; inactive = flat fitted curve, though single readings scatter.

Experiments:
[1] = target: Lysosomal acid glucosylceramidase (Homo sapiens) (UniProt P04062); test: Glucocerebrosidase-p2 (AID 348; in the data active = potency below about 10 µM; note: potency is the fitted concentration of half-maximal effect); conditions: purified GBA, blue fluorogenic substrate, 40 min
Sequence of Lysosomal acid glucosylceramidase (Homo sapiens) (P04062 whole entry, looked up): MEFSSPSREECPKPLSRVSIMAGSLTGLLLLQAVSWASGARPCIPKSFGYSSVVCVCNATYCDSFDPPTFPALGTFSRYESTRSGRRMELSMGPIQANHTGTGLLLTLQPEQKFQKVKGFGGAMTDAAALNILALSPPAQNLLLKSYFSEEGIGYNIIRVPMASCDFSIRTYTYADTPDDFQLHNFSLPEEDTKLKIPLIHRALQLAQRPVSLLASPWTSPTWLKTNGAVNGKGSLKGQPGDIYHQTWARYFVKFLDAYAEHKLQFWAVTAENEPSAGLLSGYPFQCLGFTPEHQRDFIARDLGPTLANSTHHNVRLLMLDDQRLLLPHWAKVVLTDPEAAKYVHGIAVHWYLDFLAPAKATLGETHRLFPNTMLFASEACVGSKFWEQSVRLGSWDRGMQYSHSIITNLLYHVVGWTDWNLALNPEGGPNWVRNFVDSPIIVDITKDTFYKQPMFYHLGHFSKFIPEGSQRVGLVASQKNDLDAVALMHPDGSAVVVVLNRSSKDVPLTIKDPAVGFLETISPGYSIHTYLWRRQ
In short: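 Compounds titrated from 0.6 nM upwards against 0.2 nM enzyme in pH 5.9 citric acid/KH2PO4, taurocholate, tween-20; blue fluorogenic substrate 80 uM, 40 min room temperature, stopped and read Ex 365/Em 440 for AC50.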

[2] = AP1 Signaling Pathway (AID 357); conditions: ME-180 AP-1-bla reporter, EGF-induced, beta-lactamase ratio, 5 h; at 7.69 µM (top of the series) unless noted;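 note: ME-180 reporter cells stimulated with EGF at its EC50 level; % is set by controls: 0 for no effect and ±100 for the full control effect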
In short: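 Beta-lactamase reporter under AP-1 response element, ME-180 background. Stimulus: EC50 EGF. Compound exposure 5 h, 37 °C. Detection: CCF4, 2.5 h RT, 460/530 nm. Values: AC50 from titration.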

[3] = target: Cytochrome P450 1A2 (Homo sapiens) (UniProt P05177); test: p450-cyp1a2 (AID 410; calls by dose curve; note: potency is the fitted concentration of half-maximal effect;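 for activity change, negative = inhibition: -100% = full effect of reference inhibitor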); conditions: recombinant CYP1A2, luciferin-ME demethylation, luminescence; series mostly up to 11.4 µM
Sequence of Cytochrome P450 1A2 (Homo sapiens) (P05177 whole entry, looked up): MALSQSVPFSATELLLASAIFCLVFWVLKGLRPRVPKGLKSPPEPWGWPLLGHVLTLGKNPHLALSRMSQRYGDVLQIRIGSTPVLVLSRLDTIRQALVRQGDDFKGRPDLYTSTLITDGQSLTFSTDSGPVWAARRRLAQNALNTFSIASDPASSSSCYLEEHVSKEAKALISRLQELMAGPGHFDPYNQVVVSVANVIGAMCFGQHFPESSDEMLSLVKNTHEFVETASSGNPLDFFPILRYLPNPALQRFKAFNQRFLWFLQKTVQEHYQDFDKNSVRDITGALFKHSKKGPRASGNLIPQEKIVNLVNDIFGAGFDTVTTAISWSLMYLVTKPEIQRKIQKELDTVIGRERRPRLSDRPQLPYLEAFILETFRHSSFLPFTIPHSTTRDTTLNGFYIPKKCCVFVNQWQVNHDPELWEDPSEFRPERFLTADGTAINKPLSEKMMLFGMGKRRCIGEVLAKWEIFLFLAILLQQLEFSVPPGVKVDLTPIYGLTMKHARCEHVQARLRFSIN
In short: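 20nM CYP1A2 with 100uM Luciferin-ME (at Km) in 100mM KPO4; compound preincubated 10 min, NADPH regeneration added, 60 min at room temperature. Luciferin quantified by luminescence after detection reagent; normalized to 57 uM furafylline.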

[4] = NFAT Signaling Pathway (AID 444); conditions: Jurkat NFAT-bla M1, carbachol, beta-lactamase ratio, 5 h; at 7.69 µM (top of the series) unless noted;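 note: carbachol stimulus at about its EC50 of 1 µM final; % is set by controls: 0 for no effect and ±100 for the full control effect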
In short: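 Read-out: CCF4 FRET ratio (460 nm/530 nm) after 1 h RT dye loading, used for %activity and AC50 from titration series. Cells: Jurkat NFAT-β-lactamase/M1 line, treated with compound plus 1 uM carbachol for 5 h, 37 °C.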

[5] = Stat Signaling Pathway (AID 446); conditions: ME-180 SIE beta-lactamase reporter, IL-6 stimulated, 5 h; at 7.69 µM (top of the series) unless noted;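 note: ME-180 cervical cancer cells given 40 pM IL-6 alongside compound; SIE-controlled beta-lactamase reporter measured as 460/530 nm FRET emission ratio; % is set by controls: 0 for no effect and ±100 for the full control effect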
In short: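 ME-180 SIE-bla cells; overnight plating; cpd + IL-6 40 pM, 5 h, 37 C; LiveBLAzer 2.5 h RT; 460/530 nm emission ratio. Normalized to 300 pM IL-6 and 125 nM JAK inhibitor controls.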

[6] = target: Glucocorticoid receptor (Homo sapiens) (UniProt P04150); test: GR-GFP Redistribution (AID 450;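 active = compounds whose dose series gives a full or clear partial fitted curve of increased nuclear translocation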; note: potency is the fitted concentration of half-maximal effect); conditions: U2OS GR-GFP nuclear translocation, laser cytometry, 2 h
Sequence of Glucocorticoid receptor (Homo sapiens) (P04150 whole entry, looked up, the tested form may be a part): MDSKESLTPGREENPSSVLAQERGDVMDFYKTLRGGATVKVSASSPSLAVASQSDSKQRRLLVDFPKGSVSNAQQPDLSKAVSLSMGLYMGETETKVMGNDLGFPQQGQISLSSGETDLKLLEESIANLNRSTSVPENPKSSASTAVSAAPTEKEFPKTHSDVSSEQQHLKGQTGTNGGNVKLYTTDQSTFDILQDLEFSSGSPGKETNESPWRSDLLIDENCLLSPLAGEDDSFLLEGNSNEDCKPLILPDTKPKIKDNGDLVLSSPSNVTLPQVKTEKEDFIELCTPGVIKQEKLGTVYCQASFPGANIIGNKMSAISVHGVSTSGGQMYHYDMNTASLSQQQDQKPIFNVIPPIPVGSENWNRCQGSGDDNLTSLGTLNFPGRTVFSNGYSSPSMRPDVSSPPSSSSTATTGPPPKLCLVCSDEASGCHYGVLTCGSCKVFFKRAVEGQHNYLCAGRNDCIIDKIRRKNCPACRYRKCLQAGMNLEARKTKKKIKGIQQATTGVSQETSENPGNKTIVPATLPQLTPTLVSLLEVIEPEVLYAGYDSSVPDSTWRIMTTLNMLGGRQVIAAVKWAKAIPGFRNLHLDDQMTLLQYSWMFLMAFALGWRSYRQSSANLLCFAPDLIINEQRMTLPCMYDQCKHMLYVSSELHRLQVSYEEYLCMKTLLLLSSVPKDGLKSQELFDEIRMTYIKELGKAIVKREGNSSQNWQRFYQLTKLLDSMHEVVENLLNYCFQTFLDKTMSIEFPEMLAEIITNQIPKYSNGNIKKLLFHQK

[7] = target: Glucocorticoid receptor (Homo sapiens) (UniProt P04150); test: GR-EFC Redistribution (AID 451; calls by dose curve; note: potency is the fitted concentration of half-maximal effect); conditions: CHO-K1 GR-EFC translocation, beta-gal luminescence, 2 h
In short: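 Translocation of GR-ED fusion to nuclear EA restores b-gal, read by luminescence after 1 h room-temperature detection. Engineered CHO-K1 biosensor cells, 1,000/well, exposed 2 h at 37 C to titrations up to 46 uM final.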

[8] = target: Mitogen-activated protein kinase 10 (Mus musculus) (UniProt Q61831); test: JNK3 AlphaScreen Assay (AID 530); conditions: JNK3 lysate, c-Jun phosphorylation; series mostly up to 11.4 µM;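 note: kinase came from lysate of stimulated human HepG2 cells; signal reports phosphorylation of biotinylated GST-cJun 1-79 at Ser73 with 10 µM ATP; % is set by controls: 0 for no effect and ±100 for the full control effect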
In short: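 Compound titrations were preincubated 15 minutes at room temperature with substrate, antibody and pre-activated JNK3-containing HepG2 lysate. Reactions were started with 10 uM ATP and stopped with EDTA-containing bead buffer for AlphaScreen detection.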

[9] = target: 3',5'-cyclic-AMP phosphodiesterase 4B (Homo sapiens) (UniProt Q07343); test: qHTS Assay for Inhibitors of PDE-IV (AID 607; active = well fitted activation curve with a large enough effect in the main read-out, with a control signal flat, not every such curve was filed as active; note: % of control where 0% means no effect); conditions: HEK293 ACTOne CNG channel cells, membrane potential fluorescence; series mostly up to 22.9 µM
Sequence of 3',5'-cyclic-AMP phosphodiesterase 4B (Homo sapiens) (Q07343 whole entry, looked up): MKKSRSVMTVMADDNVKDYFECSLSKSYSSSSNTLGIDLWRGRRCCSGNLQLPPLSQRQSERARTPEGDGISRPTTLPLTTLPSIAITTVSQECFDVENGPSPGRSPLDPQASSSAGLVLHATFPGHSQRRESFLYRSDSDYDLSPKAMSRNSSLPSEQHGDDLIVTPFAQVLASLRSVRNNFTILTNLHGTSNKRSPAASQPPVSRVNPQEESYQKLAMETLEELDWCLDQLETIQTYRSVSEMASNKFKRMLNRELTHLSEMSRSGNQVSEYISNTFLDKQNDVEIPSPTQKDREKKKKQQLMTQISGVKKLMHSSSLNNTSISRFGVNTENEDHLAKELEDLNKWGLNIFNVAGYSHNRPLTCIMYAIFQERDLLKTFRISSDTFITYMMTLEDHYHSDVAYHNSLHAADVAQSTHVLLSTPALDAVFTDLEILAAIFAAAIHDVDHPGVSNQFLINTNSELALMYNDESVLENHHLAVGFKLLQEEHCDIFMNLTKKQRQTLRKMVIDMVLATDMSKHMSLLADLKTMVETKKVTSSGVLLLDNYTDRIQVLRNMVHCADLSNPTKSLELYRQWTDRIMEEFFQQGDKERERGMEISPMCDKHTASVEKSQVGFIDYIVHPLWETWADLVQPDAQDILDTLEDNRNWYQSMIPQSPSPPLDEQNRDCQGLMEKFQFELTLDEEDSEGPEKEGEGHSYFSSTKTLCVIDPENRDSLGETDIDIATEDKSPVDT
In short: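 ACTOne HEK293 cells carry a modified cAMP-gated CNG channel and express endogenous PDE4; plated 1000 cells/well, compounds up to 22.9 uM final. Membrane-potential dye fluorescence (ex 535/em 590) was read; parental cells received 10 uM forskolin + 100 uM RO 20-1724.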

[10] = qHTS Assay for Identification of Small Molecule Agonists for Hypoxia Response Element Signaling Pathway (AID 914; active = well fitted activation curve with a large enough effect in the signal ratio, with a control signal flat, not every such curve was filed as active; the % refers to the signal ratio; note: % of control where 0% means no effect); conditions: ME-180 (cervical carcinoma) HRE-bla reporter, beta-lactamase ratio, CoCl2, 17 h; activation: hits give high values
In short: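 Compounds in a titration series were added to ME-180 reporter cells alongside an EC50 level of CoCl2. After 17 hours, beta-lactamase activity was read as the 460nm/530nm emission ratio of CCF4, giving AC50 values.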

[11] = target: Cytochrome P450 3A4 (Homo sapiens) (UniProt P08684); test: qHTS Assay for Activators of Cytochrome P450 3A4 (AID 885; active = well fitted curve in the direction sought with a large enough effect; an effect the other way counts as inactive or inconclusive; note: nearly all actives have a fitted effect of over 65% in size); conditions: recombinant CYP3A4, Luciferin-PPXE luminescence, 60 min; series mostly up to 11.4 µM
Sequence of Cytochrome P450 3A4 (Homo sapiens) (P08684 whole entry, looked up): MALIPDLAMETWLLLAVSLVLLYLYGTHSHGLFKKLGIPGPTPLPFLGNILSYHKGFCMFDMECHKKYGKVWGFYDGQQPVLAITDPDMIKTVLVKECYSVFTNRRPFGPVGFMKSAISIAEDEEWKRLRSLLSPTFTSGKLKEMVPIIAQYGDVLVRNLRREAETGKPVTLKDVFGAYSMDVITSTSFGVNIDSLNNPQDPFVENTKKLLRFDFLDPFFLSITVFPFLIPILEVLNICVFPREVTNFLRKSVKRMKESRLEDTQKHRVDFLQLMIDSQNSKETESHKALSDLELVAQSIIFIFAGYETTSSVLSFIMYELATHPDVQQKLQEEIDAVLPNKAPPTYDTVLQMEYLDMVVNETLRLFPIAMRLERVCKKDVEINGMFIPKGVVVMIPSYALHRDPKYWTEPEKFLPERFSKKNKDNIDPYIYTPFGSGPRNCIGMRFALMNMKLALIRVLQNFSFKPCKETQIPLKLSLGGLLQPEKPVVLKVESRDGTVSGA
In short: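 20nM CYP3A4 + 25uM Luciferin-PPXE (=KM), 200mM KPO4; cpd 10 min RT; NADPH regen, 60 min RT; stop w/ detection buffer, 20 min; luminescence. Normalized to 57 uM ketoconazole.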

[12] = target: Cytochrome P450 2C9 (Homo sapiens) (UniProt P11712); test: qHTS Assay for Inhibitors and Substrates of Cytochrome P450 2C9 (AID 883; active = well fitted curve in the direction sought with a large enough effect; an effect the other way counts as inactive or inconclusive; note: potency is the fitted concentration of half-maximal effect; nearly all actives have a fitted effect of over 60% in size); conditions: recombinant CYP2C9, luciferin-H luminescence, 60 min; series mostly up to 11.4 µM
Sequence of Cytochrome P450 2C9 (Homo sapiens) (P11712 whole entry, looked up): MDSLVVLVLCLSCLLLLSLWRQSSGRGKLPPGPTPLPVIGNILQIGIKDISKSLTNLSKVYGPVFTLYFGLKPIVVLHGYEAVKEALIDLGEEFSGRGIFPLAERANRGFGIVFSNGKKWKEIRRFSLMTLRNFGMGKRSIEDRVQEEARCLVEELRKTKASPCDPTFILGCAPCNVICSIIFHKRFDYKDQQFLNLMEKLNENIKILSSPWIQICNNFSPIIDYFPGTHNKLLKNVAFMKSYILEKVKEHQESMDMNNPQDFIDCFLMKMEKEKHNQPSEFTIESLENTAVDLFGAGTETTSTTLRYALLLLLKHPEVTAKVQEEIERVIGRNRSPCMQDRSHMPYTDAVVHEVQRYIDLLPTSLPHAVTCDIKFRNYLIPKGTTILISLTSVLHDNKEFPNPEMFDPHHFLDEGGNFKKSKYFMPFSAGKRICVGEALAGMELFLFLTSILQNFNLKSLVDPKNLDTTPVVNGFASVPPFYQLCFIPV
In short: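 Luminescent read-out of deoxyluciferin hydroxylation, normalized to 57uM sulphaphenazole (AC100). Reaction: 10nM enzyme, 100uM Luciferin-H (equal to KM), 25mM KPO4, 10 min compound preincubation, then 60 min with NADPH regeneration, both at 37C.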

[13] = target: Cytochrome P450 2D6 (Homo sapiens) (UniProt P10635); test: qHTS Assay for Inhibitors and Substrates of Cytochrome P450 2D6 (AID 891; active = well fitted curve in the direction sought with a large enough effect; an effect the other way counts as inactive or inconclusive; note: potency is the fitted concentration of half-maximal effect; nearly all actives have a fitted effect of over 60% in size); conditions: recombinant CYP2D6, luciferin-ME EGE luminescence; series mostly up to 11.4 µM
Sequence of Cytochrome P450 2D6 (Homo sapiens) (P10635 whole entry, looked up): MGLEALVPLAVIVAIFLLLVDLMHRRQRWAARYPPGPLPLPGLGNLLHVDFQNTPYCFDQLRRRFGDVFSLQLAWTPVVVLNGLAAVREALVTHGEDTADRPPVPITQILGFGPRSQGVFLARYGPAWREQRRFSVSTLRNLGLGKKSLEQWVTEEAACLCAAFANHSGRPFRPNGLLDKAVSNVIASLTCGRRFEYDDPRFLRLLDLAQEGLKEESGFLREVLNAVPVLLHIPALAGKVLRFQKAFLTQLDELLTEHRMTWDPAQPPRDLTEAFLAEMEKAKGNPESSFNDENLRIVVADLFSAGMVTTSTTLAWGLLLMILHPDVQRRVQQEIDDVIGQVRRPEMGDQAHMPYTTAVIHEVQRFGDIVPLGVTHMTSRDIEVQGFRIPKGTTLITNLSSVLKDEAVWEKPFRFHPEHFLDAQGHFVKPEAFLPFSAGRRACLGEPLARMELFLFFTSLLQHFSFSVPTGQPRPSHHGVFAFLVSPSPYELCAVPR
In short: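 Human CYP2D6 (5 nM) with 30 uM Luciferin-ME EGE (at Km) in 100 mM KPO4, compound preincubated 10 min, then NADPH regeneration system for 60 min at room temperature. Luciferin read by luminescence; normalized to 1.43 uM quinidine.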

FC(F)(F)c1nc(SCc2ccc(Cl)cc2)n[nH]1
inactive: Potency [1] > 11.4 µM | activity change, negative = inhibition [2] 1.59% | activity change, negative = inhibition [3] -18.8% [at 2.29 µM] | activity change, negative = inhibition [4] -9.79% | activity, negative = inhibition [5] -0.49% | Potency [6] > 46 µM | Potency [7] > 9.22 µM | Potency [8] | Potency [9] | activation [10] 8.01%

O=[N+]([O-])c1ccc2c(c1)S(=O)c1ccccc1-2 (stereo not drawn)
inactive: Potency [1] > 11.4 µM | activity change, negative = inhibition [2] 11.5% | activity change, negative = inhibition [4] 10.5% | activity, negative = inhibition [5] -13.7% | Potency [6] > 46 µM | Potency [7] > 9.22 µM | Potency [8] | Potency [9] | activation [10] -10.8%
active: Potency [3] 0.2 µM

COc1ccc(CNc2ncnc3ccc(-c4ccccc4C#N)cc23)c(OC)c1
active: Potency [3] 6.31 µM
inactive: Potency [1] > 11.4 µM | activity change, negative = inhibition [2] 13.2% | activity change, negative = inhibition [4] 8.27% | activity, negative = inhibition [5] -15% | Potency [6] > 46 µM | Potency [7] > 46 µM | Potency [8] | Potency [11]

N=C(N)SCc1cc(Cl)cc(Cl)c1O
inactive: Potency [1] > 11.4 µM | activity change, negative = inhibition [2] 3.73% | activity change, negative = inhibition [4] 5.42% | activity, negative = inhibition [5] 2.98% | Potency [6] > 46 µM | Potency [7] > 9.22 µM | Potency [8] | Potency [9] | activation [10] -24.5%
active: Potency [3] 5.01 µM

C[C@@]1(C(=O)O)CCC[C@@H]1C(=O)O
inactive: Potency [1] > 11.4 µM | activity change, negative = inhibition [2] 8.46% | activity change, negative = inhibition [3] -9.8% [at 2.29 µM] | activity change, negative = inhibition [4] 5.02% | activity, negative = inhibition [5] 2.41% | Potency [6] > 46 µM | Potency [7] > 9.22 µM | Potency [8] | Potency [9] | activation [10] 4.07%

C[Si](C)(c1ccc(C(=O)O)cc1)c1ccc(C(=O)O)cc1
inactive: Potency [1] > 11.4 µM | activity change, negative = inhibition [2] -1.98% | Potency [3] | activity change, negative = inhibition [4] -2.05% | activity, negative = inhibition [5] 14.2% | Potency [6] > 46 µM | Potency [8] | Potency [9]

O=C(O)c1cc(C(=O)C(=O)c2cc(C(=O)O)c(O)c3ccccc23)c2ccccc2c1O
active: Potency [12] 0.316 µM
inactive: Potency [1] > 11.4 µM | activity change, negative = inhibition [2] 22.7% | Potency [3] | activity change, negative = inhibition [4] 10.6% | activity, negative = inhibition [5] 0.955% | Potency [6] > 46 µM | Potency [7] > 9.22 µM

Nc1c(S(=O)(=O)O)cc(Nc2cccc(S(N)(=O)=O)c2)c2c1C(=O)c1ccccc1C2=O
active: Potency [3] 3.98 µM | Potency [12] 3.16 µM
inactive: Potency [1] > 11.4 µM | activity change, negative = inhibition [2] 26% | activity change, negative = inhibition [4] -26.6% | activity, negative = inhibition [5] 2.62% | Potency [6] > 46 µM | Potency [7] > 9.22 µM | Potency [9] | Potency [11]

Nc1cc2c(nc3c4ccccc4c(N)cc3[n+]2-c2cccc3ccccc23)c2ccccc12 (tested in a mixture with another compound)
active: Potency [3] 1.26 µM | Potency [13] 1.58 µM
inactive: Potency [1] > 11.4 µM | activity change, negative = inhibition [2] 11.3% | activity change, negative = inhibition [4] 8.58% | activity, negative = inhibition [5] 6.04% | Potency [6] > 46 µM | Potency [7] > 9.22 µM | Potency [9]

O=C(O)c1ccc(C(=O)O)c(C(=O)O)c1.[NH-][C@@H]1CCCC[C@@H]1[NH-].[Pt]
inactive: Potency [1] > 11.4 µM | activity change, negative = inhibition [2] 0.428% | Potency [3] | activity change, negative = inhibition [4] -9.87% | activity, negative = inhibition [5] -6.09% | Potency [6] > 46 µM | Potency [7] > 9.22 µM | Potency [9]

CN(CC(=O)O)Cc1c[nH]c2ccccc12
inactive: Potency [1] > 11.4 µM | activity change, negative = inhibition [2] -2.9% | Potency [3] | activity change, negative = inhibition [4] -8.48% | activity, negative = inhibition [5] -5.98% | Potency [6] > 46 µM | Potency [7] > 9.22 µM | Potency [9]

COc1ccc(/C=C(\C#N)C(N)=O)cc1OC
inactive: Potency [1] > 11.4 µM | activity change, negative = inhibition [2] -5.77% | activity change, negative = inhibition [4] 11.6% | activity, negative = inhibition [5] -2.19% | Potency [6] > 46 µM | Potency [7] > 9.22 µM | Potency [9]
active: Potency [3] 3.16 µM

O=C(O)c1cccc2cccc(-c3cccc4cccc(C(=O)O)c34)c12
inactive: Potency [1] > 11.4 µM | activity change, negative = inhibition [2] 4.88% | activity change, negative = inhibition [3] -12.3% [at 2.29 µM] | activity change, negative = inhibition [4] 10.7% | activity, negative = inhibition [5] 6.14% | Potency [6] > 46 µM | Potency [7] > 9.22 µM | Potency [9]

O=C(O)NCc1ccccc1 (tested in a mixture with another compound)
active: Potency [3] 3.16 µM | Potency [13] 3.98 µM
inactive: Potency [1] > 11.4 µM | activity change, negative = inhibition [2] 4.23% | activity change, negative = inhibition [4] -18.9% | activity, negative = inhibition [5] 1.18% | Potency [6] > 46 µM | Potency [7] > 9.22 µM | Potency [8] | activation [10] 1.79%

O=C1C(=O)c2ccccc2C(O)=C1C(CCc1ccccc1)C1=C(O)c2ccccc2C(=O)C1=O
inactive: Potency [1] > 11.4 µM | activity change, negative = inhibition [2] -6.25% | activity change, negative = inhibition [3] -21.3% [at 2.29 µM] | activity change, negative = inhibition [4] 6.66% | activity, negative = inhibition [5] -1.13% | Potency [6] > 46 µM | Potency [7] > 9.22 µM | Potency [9]
active: Potency [12] 3.16 µM

Cc1ccc(S(=O)(=O)N[C@H](C(=O)O)C(C)C)cc1
inactive: Potency [1] > 11.4 µM | activity change, negative = inhibition [2] 9.07% | Potency [3] | activity change, negative = inhibition [4] -0.0198% | activity, negative = inhibition [5] -0.976% | Potency [6] > 46 µM | Potency [7] > 9.22 µM | Potency [9]
